KDM5B inh: Primary screen for KDM5B Histone Demethylases FDH-coupled qHTS. hit rate 2.6% among 220,000. AID 1347165, 2019. Potency, µM (highest dose often 57.7 µM), actives largely listed as inhibitors. KDM5B demethylase, FDH-coupled NADH fluorescence (FDH is formaldehyde dehydrogenase). Lysine-specific demethylase 5B (Homo sapiens), Q9UGL1; active = well fitted inhibition curve with a large enough effect; also: nearly all actives have a fitted effect of over 70% in size
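Inhibition is measured as reduced NADH fluorescence generation from FDH coupling to formaldehyde release. Truncated KDM5BΔAP at 200 nM final acts on H3K4me3 peptide (12.5 µM in substrate mix) in pH 7.5 HEPES buffer with Tween-20, 30 min, room temperature.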
Of the large screens only hits and unclear results are named; the others gave an inactive call. The full list was thinned out, with hits kept by preference.

Cc1oc(-c2ccc(Cl)cc2)cc1C(=O)Nc1nccs1	none
CCN(CC)S(=O)(=O)c1ccc2[nH]c(=O)cc(C(=O)N(C)Cc3ccccc3C)c2c1	none
Cc1nn2c(c1-c1ccccc1OCc1ccccc1)N(CC1CC1)CCC2	KDM5B inh 35.5µM
Cc1cnc(C2CC2)n1CCNS(=O)(=O)c1ccccc1Cl	none
Cc1ccc(Cn2c(C3CCN(C(=O)c4ccc(C)c(C)c4)CC3)n[nH]c2=O)cc1	none
CCCCn1c(N2CCN(Cc3c(F)cccc3Cl)CC2)nc2c1c(=O)[nH]c(=O)n2C	none
CCc1nn2c(-c3ccco3)ccnc2c1-c1ccc(F)cc1	none
CC(C)(C)OC(=O)NC1CCCN(Cc2cccs2)C1 (centres undefined)	none
O=C(Nc1ncc(-c2ccccc2)c2c1OCC2)C1CCOCC1	none
O=C(NCc1ccc(Cl)cc1)c1cnc2sc(N3CCCCCC3)nn2c1=O	none
CN1CC2(CCN(C(=O)Cc3cccc(F)c3)CC2)CC1C(=O)N1CCOCC1 (centres undefined)	none
CSCc1cccc(C(=O)O)c1	none
CN1C(=O)[C@@H]2C[C@@H](CN2Cc2ccc(OC(F)(F)F)cc2)Oc2ccccc21	none
Cc1nn(CC(O)c2ccccc2F)c(=O)c2ccccc12 (centres undefined)	none
O=C(C1CCCC1)N1Cc2ccccc2CC2(CCN(Cc3cccnc3)C2)C1 (centres undefined)	none
Cc1ccc(NC(=O)CN(C)S(=O)(=O)c2ccc(C(=O)N3CCOCC3)s2)c(C)c1	none
CN1CCN(Cc2ccc(Nc3cnc4ccc(-n5ccnc5)nn34)cc2)CC1	none
CCOC(=O)c1c(C)[nH]c(C(=O)C(C)N(C)Cc2ccc(OC)c(F)c2)c1C (centres undefined)	none
CCN(CC)S(=O)(=O)c1ccc(N(C)CCOc2ccc(Br)cc2)nc1	none
COc1ccccc1N1CCN(C(=O)CCc2conc2-c2cccc(F)c2)CC1	none
O=C(NC1CCCCNC1=O)c1cc(Cl)c2c(c1)OCCCO2 (centres undefined)	none
COCCOc1ccc2c(n1)CCN(C(=O)c1ccsc1)C2	none
Cc1cc(=O)oc2cc(OC(=O)[C@H](C)NC(=O)OC(C)(C)C)c(Cl)cc12	none
CCc1ccccc1NC(=O)c1ccccc1SCc1cccs1	none
CN(Cc1ccc(F)cc1)c1ccc2ncc(Nc3ccnc(N4CCOCC4)c3)n2n1	KDM5B inh 28µM
COc1ccc(CCNC(=O)C2CC(c3cc(OC)c(OC)c(OC)c3)=NO2)cc1OC (centres undefined)	none
Cc1ccc(O[C@H]2COCC[C@H]2NC(=O)CCc2nc3ccccc3[nH]2)cn1	none
Fc1ccc(C2=CC(c3cccc(Br)c3)n3nnnc3N2)cc1 (centres undefined)	none
COc1ccc(NC(=O)Cn2c(Nc3ccc(F)c(C)c3)nc(C)cc2=O)cc1OC	none
CCC(CC)NC(=O)NC(C)c1ccc(Br)cc1 (centres undefined)	none
COc1ccccc1-c1coc2cc(OC(=O)c3ccc(C)cc3)ccc2c1=O	none
COc1ccccc1N1CCCc2ncc(C(=O)N(C)Cc3ccccc3)cc21	KDM5B inh 35µM
CN(C)CCNCC1CCCO1 (centres undefined)	none
O=C(NCc1ccc2c(c1)OCO2)C1NCCc2[nH]cnc21 (centres undefined)	none
COCCN1Cc2nc(Nc3ccccc3F)ccc2OCC1=O	none
O=C(c1cn[nH]c1)N1CC2(CN(Cc3cccc(OC(F)(F)F)c3)CC2COc2ccccc2)C1 (centres undefined)	none
CC(C)C(=O)N1Cc2ccccc2CC2(CCCN2Cc2ccncc2)C1 (centres undefined)	KDM5B inh 56µM
O=C(CCNc1c(-c2ccccc2)nc2cnccn12)N1CCCC1	KDM5B inh 28µM
COc1ccc2cc(C(=O)N3CC4CC(C3)[C@H]3CCCC(=O)N3C4)[nH]c2c1 (some centres undefined)	none
O=C(NC(C1CC1)C1CC1)c1cc(F)c(Cl)cc1Cl	none
Cc1ccc(C)c(CSc2nc3ncccc3[nH]2)c1	none
O=C(c1cccc(F)c1)N1CCC2(CC1)N=C(c1ccc(Cl)cc1)NO2	KDM5B inh 20µM
O=C(Cc1c[nH]c2ccccc12)N1CCC2(CC1)CC(CO)N(C(=O)c1ccccc1)C2 (centres undefined)	none
COc1cc(-c2ccnc3nc(C4CCCCC4)nn23)cc(OC)c1OC	KDM5B inh 25µM
O=C(CSc1nc2nc[nH]c2c(=O)[nH]1)Nc1ccc(Br)cc1	none
COc1ncccc1-c1cnc2[nH]cc(CC(=O)N3CCOCC3)c2c1	KDM5B inh 35µM
CCCNC(=O)COC(=O)c1ccc2[nH]c(C)c(C)c2c1	none
O=C(CNc1nc(-c2ccccc2)nc2ccccc12)N1CCCC1	none
COc1ccc2[nH]c3c(c2c1)CCNC31CCN(C(C)C)CC1	KDM5B inh 22µM
Cc1ccc(-c2nsc(NC(=O)c3oc4ccccc4c3C)n2)s1	none
O=C(O)C(c1c[nH]c2cc(Br)ccc12)N1CCN(Cc2cccs2)CC1 (centres undefined)	none
O=C1CSc2ccc(C(=O)OCc3nc(-c4ccccc4)no3)cc2N1	none
